Laboratory results: PubChem BioAssay AID493192 (National Center for Advancing Translational Sciences (NCATS), 2011)
Results filed as inconclusive are left out. A call without a number means that no potency is given here. Activity calls are given as the source filed them. Calls come from the whole dose curve; as a rule, active = well fitted activation curve with a large enough effect; inconclusive = small, poorly fitted or top-dose-only effect; inactive = no such curve, though single readings can be large or run the other way.

experiment: qHTS Assay for Identifying a Potential Treatment of Ataxia-Telangiectasia: Hit Validation; details: Ataxia-telangiectasia cell-based hit validation qHTS, in ATM-null A-T patient fibroblasts; series mostly up to 76.9 µM;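 note: phospho-KAP1 level by AlphaLISA as a proxy for ATM-like kinase activity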
Method in brief: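 KAP-1 phosphorylation was read by AlphaLISA as a measure of ATM-like activity in ATM-null F2112 fibroblasts. Compounds spanned up to 76.7 uM final, with 60 min exposure at 37C and a 6 hr detection incubation at 25C.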
Potency is the fitted concentration of half-maximal effect.

SMILES | Potency
COC1=C(N)C(=O)c2nc(-c3nc(C(=O)O)c(C)c(-c4ccc(OC)c(OC)c4O)c3N)ccc2C1=O | inactive
CCCCN(c1nc2ccccc2nc1Cl)S(=O)(=O)c1ccc(C)cc1 | 26 µM (active)
COC(=O)N/N=C/c1ccccc1OCCOc1ccc(OC)cc1 | inactive
O=C1/C(=C/c2ccc(N3CCOCC3)o2)SC(=Nc2ccccc2)N1CCc1c[nH]c2ccccc12 | inactive
CCOC(=O)N1CCC(NC(=O)C2CCN(S(=O)(=O)c3cccc4cccnc34)CC2)CC1 | inactive
CCn1nc(C)c(/C=N/NC(=O)Cn2cncn2)c1C | inactive
CCOC(=O)N1CCN(c2nc(N(c3ccccc3)c3ccccc3)nc(-n3ccnc3)n2)CC1 | inactive
CCc1oc(C(=O)OC)cc1CSC(=N)N | inactive
CCC(=O)NC1=C(Cl)C(=O)C(NC(=O)CC)=C(Cl)C1=O | inactive
CC(C)CNS(=O)(=O)c1cc(C(=O)O)c(Cl)cc1Cl | inactive
O=C1NC(NS(=O)(=O)c2ccc(Cl)cc2)(C(F)(F)F)C(=O)N1CCc1ccccc1 (centres undefined) | inactive
COC(=O)c1ccc2[nH]c3cccc(/C(=C/c4ccccc4)c4ccccc4)c3c2c1 | inactive
CCc1ccc(NC(=O)CNCc2ccc(OC)c(OC)c2)cc1 | inactive
CC(=O)Nc1ccc(NC2=CC(=O)c3ccccc3C2=O)cc1 | inactive
CC1=C/C(=C\C=C(C#N)C#N)N(C)c2ccccc21 | inactive
CCOc1ccccc1CNC(=O)Cn1c(=O)oc2ccccc21 | 23.2 µM (active)
CCN(CC)CCNC(=O)CCc1c(C)nc2c(c(C)nn2-c2ccc(C)cc2)c1C | inactive
Cc1nnc(SCC(=O)NC(=O)Nc2ccc3c(c2)OCCO3)n1N | inactive
COc1cc(/C=C2\SC(=S)N(C(C(=O)O)c3ccccc3)C2=O)ccc1O (centres undefined) | inactive
